About 79,000 compounds went through this panel and 15% of them were active in at least one assay; those are over-represented in the sample as a whole. Cut-off read from the data, not from the text of the source: active = growth inhibition above about 70%; inactive = the rest.
Assays:
[1] = NCI Yeast Anticancer Drug Screen. Data for the rad50 strain (AID 155);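 note: 0% = growth of vehicle-only cultures of the same strain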; conditions: S. cerevisiae rad50 strain growth inhibition; at 50.0 µM; stronger effect = higher value
Outline: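 Readout: growth inhibition relative to vehicle-treated cultures. Compound exposure was carried out in a genetically defined yeast strain deficient in DNA damage repair.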

[2] = NCI Yeast Anticancer Drug Screen. Data for the mec2-1 strain (AID 157); conditions: S. cerevisiae mec2-1 strain, at 50.0 µM, stronger effect = higher value
Outline: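 Vehicle-treated cultures served as reference for growth inhibition of compound-exposed mec2-1 yeast.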

[3] = NCI Yeast Anticancer Drug Screen. Data for the sgs1 mgt1 strain (AID 161);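 note: 0% = growth of cultures given vehicle only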; conditions: S. cerevisiae sgs1 mgt1 strain, at 50.0 µM, stronger effect = higher value
Outline: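 Inhibition of yeast growth, normalised to vehicle-treated controls, is reported for a strain bearing genetic alterations in DNA damage repair.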

[4] = NCI Yeast Anticancer Drug Screen. Data for the cln2 rad14 strain (AID 165);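 note: 0% = growth equal to vehicle treated cultures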; conditions: S. cerevisiae cln2 rad14 strain, at 50.0 µM, stronger effect = higher value
Outline: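 Each compound was tested on cln2 rad14 yeast. Inhibition of growth was calculated against vehicle-exposed controls.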

[5] = NCI Yeast Anticancer Drug Screen. Data for the bub3 strain (AID 167); conditions: S. cerevisiae bub3 mutant strain, at 50.0 µM, stronger effect = higher value
Outline: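 Readout: yeast growth inhibition, expressed relative to vehicle-only wells. The test organism is a mutant strain from a panel with lesions in DNA repair or checkpoint genes.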

[6] = NCI Yeast Anticancer Drug Screen. Data for the mlh1 rad18 strain (AID 175); conditions: S. cerevisiae mlh1 rad18 strain growth inhibition; at 50.0 µM; stronger effect = higher value
Outline: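 Vehicle-treated cultures served as the reference for growth inhibition in a yeast strain carrying DNA damage repair alterations exposed to each compound.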

Measured: growth inhibition

CCC(=O)C(C)C1=Nc2nnc(CCCCCCCc3nnc4n3C(=O)C(C(C)C(=O)CC)=N4)n2C1=O (configuration not stated)
inactive: [1] -13.7% | [2] 12.3% | [3] 11.8% | [4] -7.4% | [5] -3.05% | [6] -4.35%

Cl[Si]1(Cl)Oc2ccccc2O[Si](Cl)(Cl)Oc2ccccc2O1
inactive: [1] 16.2% | [2] 10.6% | [3] 8.35% | [4] 28.6% | [5] 3.7% | [6] 10.2%

CC(=O)Nc1cc(OC(C)=O)c(OC(C)=O)c2ccccc12
inactive: [1] -7.45% | [2] -6.9% | [3] -0.6% | [4] -1.55% | [5] -33.1% | [6] 1.1%

O=C1CN(c2ccccc2)CC(=O)N2C(c3ccccc3)CCCN12 (configuration not stated)
inactive: [1] 22.3% | [2] 1.65% | [3] -6.05% | [4] 26.2% | [5] 24.4% | [6] 3.35%

C=CS(=O)(=O)c1ccc(Nc2cc(S(=O)(=O)O)c(N)c3c2C(=O)c2ccccc2C3=O)cc1
inactive: [1] -20.2% | [2] -30.9% | [3] -4.1% | [4] 2.9% | [5] -19.3% | [6] -36.1%

O=C(Nc1nc2ccc([N+](=O)[O-])cc2s1)C(=O)C(C(=O)c1ccccc1F)C1OC(=O)c2ccccc21 (configuration not stated)
inactive: [1] 29.8% | [2] 39.6% | [3] 59.5% | [4] 25.6% | [5] 38.5% | [6] 27.8%

CCCCOC(=O)c1ccc(NC(=O)CCCN(CC)CC)cc1
inactive: [1] 5.5% | [2] -2.3% | [3] 0.85% | [4] 13.2% | [5] 14.4% | [6] -5%

COc1cc([N+](=O)[O-])cc2c1OC1(C=C2)Oc2ccccc2N1C (configuration not stated)
inactive: [1] -36.1% | [2] -25.9% | [3] -16.3% | [4] -16.8% | [5] -22.9% | [6] -17.9%

CCOC(=O)C(Cl)(NC(=O)c1ccc(F)cc1)C(F)(F)F (configuration not stated)
inactive: [1] -6.25% | [2] 6.7% | [3] -18.5% | [4] 7.3% | [5] -12.9% | [6] -18.1%

COc1ccc(NC(=O)Nc2ccc(-c3ccc(NC(=O)Nc4ccc(OC)cc4)c(C)c3)cc2C)cc1
inactive: [1] -30.1% | [2] -41.4% | [3] -8.5% | [4] -3.25% | [5] -24.1% | [6] -23.6%

CC(=O)OC1CCC2C(C)(CCC3C2(C)CCC2(C)C4CC(C)(C)CCC4(C)CCC32C)C1C (configuration not stated)
inactive: [1] -15.1% | [2] -6.25% | [3] -11.8% | [4] -38.1% | [5] -0.05% | [6] -11.8%

NC(Cc1c[nH]c2ccc(O)cc12)C(=O)O (configuration not stated)
inactive: [1] -5.85% | [2] -8.35% | [3] -4.9% | [4] 4.9% | [5] -0.7% | [6] -9.3%

OC(c1ccccc1)c1ccc2c(c1)CCC2 (configuration not stated)
inactive: [1] 3.55% | [2] -8.65% | [3] -6.1% | [4] -25.1% | [5] -18% | [6] 5.3%

O=[N+]([O-])c1ccc(Nc2nc3ccccc3s2)cc1
inactive: [1] 6.75% | [2] 11.8% | [3] -24.7% | [4] -21.5% | [5] 5.75% | [6] 15.2%

CCO/N=C(\N)c1ccccc1
inactive: [1] -8.4% | [2] 1.75% | [3] -2.5% | [4] -18.9% | [5] 0.95% | [6] 3.25%

O=C(O)c1cccc(=O)o1
inactive: [1] -3.35% | [2] -16.3% | [3] -11.3% | [4] 3.35% | [5] 7.1% | [6] -1.65%

CC1=C2C(=CC(C)(CO)C2O)C(O)C(C)(O)C12CC2 (configuration not stated)
inactive: [1] 21.1% | [2] -5.15% | [3] -17.1% | [4] 1.95% | [5] -13.9% | [6] -29.8%

COc1cc(/C=C(\C#N)c2ccccc2)cc(OC)c1
inactive: [1] 43.8% | [2] -13.5% | [3] -9.6% | [4] -9.8% | [5] 17.4% | [6] -28.9%

COc1cc(CNc2nc3ccccc3nc2C(=O)O)cc(OC)c1OC
inactive: [1] 10.3% | [2] 3.05% | [3] -8.75% | [4] 5.1% | [5] -2.15% | [6] -0.4%

N#C/C(=C\N1CCNC1=S)C(=O)c1ccc2ccccc2c1
inactive: [1] 23.1% | [2] 1.75% | [3] -1.7% | [4] 0.55% | [5] 14.7% | [6] 11.6%

N#Cc1ccc(Br)cc1
inactive: [1] 7.95% | [2] -3.45% | [3] 16.6% | [4] -19.9% | [5] -6.2% | [6] 18.1%

CC[N+](CC)(CCO)CCCCCCCCCC[N+](CC)(CC)CCO
inactive: [1] 29.6% | [2] -4.15% | [3] 10.6% | [4] -15.3% | [5] -1.15% | [6] 9.2%

O=c1cc(-c2cccc(OC(F)(F)F)c2)[nH]c2cc3c(cc12)OCO3
inactive: [1] -6.25% | [2] 2.75% | [3] -5.05% | [4] 13.8% | [5] 19.7% | [6] -24.2%

CC/C(=N/NC(N)=O)C1C=COC=C1
inactive: [1] -5.75% | [2] 2% | [3] -0.1% | [4] -6.8% | [5] -11.8% | [6] 1.2%

CC[n+]1c(-c2ccccc2)c2cc(NCCCN)ccc2c2ccc(N)cc21
inactive: [1] 33% | [2] 15.8% | [3] 8.8% | [4] 6.3% | [5] 3.75% | [6] 40.5%

C=CC12c3c4cc(OC)cc3OC1C(O)CCC2CC4 (configuration not stated)
inactive: [1] -8.05% | [2] 8.85% | [3] -6.2% | [4] 9.85% | [5] 4.5% | [6] 5.65%

O=C(Cc1ccccc1)NN1C(=O)/C(=C\c2cccc(O)c2)SC1=Nc1ccccc1
inactive: [1] -11% | [2] -18.9% | [3] -6% | [4] 5.9% | [5] -45.3% | [6] -16.9%

CC(=O)OC[C@]1(C)CCCC2(C)C1CCC1C=C(C)[C@H]3CCC12C3 (some centres not stated)
inactive: [1] 2.05% | [2] -2.85% | [3] -17.8% | [4] -1.65% | [5] -3.1% | [6] 11.3%

COc1ccc(Nc2ccnc3cc(Cl)ccc23)cc1CCN
inactive: [1] 4.65% | [2] 8.85% | [3] 24% | [4] 10.6% | [5] -5.9% | [6] -5.8%

CCc1occc(=O)c1O
inactive: [1] 16.6% | [2] -6.95% | [3] -1.75% | [4] 1.75% | [5] 16.8% | [6] -9.1%

COc1ccc(NS(=O)c2ccc(Cl)cc2)cc1 (configuration not stated)
inactive: [1] 13% | [2] 12.8% | [3] 28.3% | [4] 8.65% | [5] 11.4% | [6] 13.9%

CCCC(C)CCCC(=O)c1ccc2cc(OC)ccc2c1 (configuration not stated)
inactive: [1] -34.2% | [2] -16.8% | [3] -14.5% | [4] -33.3% | [5] -2% | [6] -29.9%

O=Cc1cc(C(=O)c2ccccn2)c2cc(Cl)cc(Cl)c2n1
inactive: [1] 8.05% | [2] 5.9% | [3] 5.8% | [4] -13.8% | [5] -4.3% | [6] 11.6%

C=CS(=O)(=O)CCCCCCCCCCCCCC
inactive: [1] 28.1% | [2] 27.6% | [3] 28.9% | [4] 2.1% | [5] -5% | [6] 29.5%

C=C1c2cc3c(cc2CC12Cc1cc4c(cc1C2=O)CCC4)CCC3 (configuration not stated)
inactive: [1] 20.2% | [2] 22% | [3] 11.3% | [4] 24.1% | [5] 46.8% | [6] 16%

Cc1c(C#N)c(N)[nH]c(=S)c1C#N
inactive: [1] 5.5% | [2] 20.2% | [3] 4.95% | [4] 1.25% | [5] 0.45% | [6] 11.3%

O=C(/C=C/c1ccccc1)N/N=C/c1ccncc1
inactive: [1] 5.2% | [2] 24.9% | [3] 1.6% | [4] -9.2% | [5] -0.45% | [6] 11.3%

Reference: PubChem BioAssay (NCI)
